Source: PubChem
Hits are enriched below; roughly 2.8% of the tested compounds scored in any of these assays.
pPAFAH FP inh: inhibitors of human plasma PAF acetylhydrolase (pPAFAH). 1.5% of 330,000 active. inhibition, % at 3.39 µM. recombinant pPAFAH, FP-rhodamine probe fluorescence polarization. Q13093;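 active = inhibition above the mean inhibition across the screen plus 3 SD, cut at about 25% in these data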;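 note: inhibitors block binding of the rhodamine activity-based probe so polarization drops; 0% = enzyme with DMSO and 100% = wells lacking pPAFAH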
Target sequence (Q13093 whole entry, looked up): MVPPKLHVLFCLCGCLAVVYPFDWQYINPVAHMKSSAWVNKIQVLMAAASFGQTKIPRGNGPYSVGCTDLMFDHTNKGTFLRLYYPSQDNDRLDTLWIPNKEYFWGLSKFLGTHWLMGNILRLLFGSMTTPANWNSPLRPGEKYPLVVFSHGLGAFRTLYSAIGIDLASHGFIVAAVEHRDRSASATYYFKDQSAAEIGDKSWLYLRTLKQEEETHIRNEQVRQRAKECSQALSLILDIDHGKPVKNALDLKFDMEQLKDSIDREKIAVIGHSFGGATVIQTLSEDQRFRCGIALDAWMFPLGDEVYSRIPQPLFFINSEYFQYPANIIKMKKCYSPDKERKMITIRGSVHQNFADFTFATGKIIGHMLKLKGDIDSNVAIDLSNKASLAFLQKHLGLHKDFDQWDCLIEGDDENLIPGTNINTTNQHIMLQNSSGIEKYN
PAFAH1B2 inh: PAFAH1B2 (human) inhibition; P68402; recombinant PAFAH1B2, FP-rhodamine activity probe, fluorescence polarization; inhibition, % at 3.39 µM; 1.2% of 340,000 active; AID 492953;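 active = inhibition above the mean of all tested compounds plus 3 SD, cut at about 24% in these data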;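 note: 0% = enzyme with DMSO and 100% = wells lacking PAFAH1B2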
Target sequence (P68402 whole entry, looked up): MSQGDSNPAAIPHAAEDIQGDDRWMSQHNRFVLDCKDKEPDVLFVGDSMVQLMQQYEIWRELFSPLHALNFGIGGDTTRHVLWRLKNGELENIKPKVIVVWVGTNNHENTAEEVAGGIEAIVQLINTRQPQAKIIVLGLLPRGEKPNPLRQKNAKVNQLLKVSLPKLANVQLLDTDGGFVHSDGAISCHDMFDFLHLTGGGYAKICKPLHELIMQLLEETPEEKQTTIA
Fam108B counter: blocks mouse Fam108B hydrolase in RBBP9 counter-screen; recombinant Fam108B, FP-Rh probe fluorescence polarization; AID 1947; 0.33% of 300,000 active; inhibition, % at 9.51 µM;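 active = inhibition above the screen mean inhibition plus 3 SD, computed separately per campaign, cut at about 18% in these data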;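 note: inhibitors lower polarization as less probe binds the enzyme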
PAFAH1B3 FP inh: inhibitors of human PAFAH1B3. AID 492972. 0.28% of 340,000 active. inhibition, % at 3.39 µM. Q15102. recombinant PAFAH1B3, FP-rhodamine probe, fluorescence polarization;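 active = inhibition above the screen-wide average of all tested compounds plus 3 SD, cut at about 25% in these data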;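 note: 0% = enzyme with DMSO only and 100% = wells lacking PAFAH1B3 protein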
PAFAH2 inh: PAFAH2 (human) inhibition | Q99487 | recombinant PAFAH2, FP-rhodamine activity probe, fluorescence polarization | inhibition, % at 3.39 µM | 0.99% of 340,000 active | AID 492956;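 active = inhibition above the mean over all tested compounds plus 3 SD, cut at about 30% in these data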;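 note: inhibitors block probe labeling of enzyme so polarization drops; 0% = enzyme with DMSO and 100% = wells lacking PAFAH2 protein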
PME-1 inh: PME-1 (human) inhibition; Q9Y570; recombinant PME-1, FP-Rh probe fluorescence polarization; inhibition, % at 5.9 µM; 0.53% of 320,000 active; AID 2130;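 active = inhibition above the campaign mean of all compounds plus 3 SD, cut at about 26% in these data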;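 note: competitive labeling of PME-1 active site by serine hydrolase directed probe; 0% = PME-1 with DMSO and 100% = wells lacking PME-1 enzyme; inhibitors block probe labeling so polarization falls and inhibition rises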
Fam108b confirm: confirmation of mouse Fam108b serine hydrolase inhibitors; recombinant Fam108b, FP-Rh probe fluorescence polarization; 44% of 930 active; shares compounds with Fam108B counter; inhibition, % at 9.51 µM;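 active = inhibition above a limit from the primary screen, the mean over all compounds plus 3 SD, cut at about 19% in these data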;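 note: 0% = median of active Fam108b wells and 100% = catalytically dead S170A mutant; inhibitors free the probe so polarization falls as inhibition rises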
Fam108b inh: mouse ABHD17B inhibition; shares compounds with Fam108B counter; 44% of 260 active; AID 588649; recombinant Fam108b, gel-based ABPP, fluorophosphonate probe; inhibition, % at 20 µM; in the data active = inhibition above about 40%
Starred values were filed as active, the others as inactive; / = no result shown.

SMILES | pPAFAH FP inh | PAFAH1B2 inh | Fam108B counter | PAFAH1B3 FP inh | PAFAH2 inh | PME-1 inh | Fam108b confirm | others
CCOC(=O)c1ccc(N2CCN(c3ccc(F)cc3)CC2)c(NC(=O)Nc2cccc(OC)c2)c1 | 29* | -3 | 36* | -17 | -21 | 17 | -7
Cc1ccc(OCC(=O)c2c(N)n(C)c(=O)n(C)c2=O)c([N+](=O)[O-])n1 | 6 | 6 | / | 9 | 12 | -5 | /
CCCOc1ccc(C2Nc3cccc4cccc(c34)N2)cc1 | 8 | 6 | 25* | 13 | -13 | 49* | 15
COC(=O)C1Sc2[nH]c(=O)sc2C(c2ccc(Cl)cc2)C1C(=O)OC (centres undefined) | 1 | 5 | 1 | -3 | 19 | 6 | /
COc1ccc(NC(=O)Nc2cccc([N+](=O)[O-])c2)cc1Cl | 2 | 0 | 32* | 20 | -13 | 42* | 97* | Fam108b inh=10
CC(=O)c1sc(NC(=O)CSCc2c(C)noc2C)nc1-c1ccccc1 | 3 | 0 | / | 8 | 3 | 6 | /
CNC(=O)c1c(C)nn(-c2ccc(F)c(Cl)c2)c1-c1cc(C)on1 | -1 | / | -2 | / | / | -1 | /
CCn1c2ccccc2c2cc(NC(=O)c3cc(OC)c(OC)c(OC)c3)ccc21 | 6 | 7 | 19* | 6 | -2 | 13 | -5
CC1CC1C(=O)Nc1nc(-c2ccc(Cl)s2)cs1 (centres undefined) | -1 | 1 | 20* | -4 | -8 | 0 | -5
Clc1ccccc1C(c1ccccc1)(c1ccccc1)n1ccnc1 | 2 | 11 | 32* | -2 | -1 | -14 | 46* | Fam108b inh=45*
CCOC(=O)C1Nc2c(F)cc(C)cc2C2C=CCC12 (centres undefined) | 10 | / | 5 | / | / | 4 | /
COc1cc2c(cc1NC(=S)Nc1cccc(C(F)(F)F)c1)oc1ccccc12 | 3 | 10 | 24* | 1 | 1 | -1 | 45* | Fam108b inh=85*
Cc1nc2scc(-c3ccccc3)c2c(=O)o1 | 7 | -4 | 34* | 9 | -4 | -2 | 61* | Fam108b inh=85*
Nc1c(S(=O)(=O)c2cccc(Cl)c2)c2nc3ccccc3nc2n1N=Cc1ccc(O)c(O)c1 | / | / | / | / | / | / | / | Fam108b inh=80*
CN(C)C(=S)Nc1cccc(-c2n[nH]c(=S)o2)c1 | 3 | -1 | -2 | 8 | -1 | 3 | /
CCCn1nnc(NC(=O)COc2ccc(Cl)cc2)n1 | -1 | 3 | 2 | 8 | 3 | -5 | /
CN(C1CCCCC1)S(=O)(=O)c1ccc(SCC(=O)C(C)(C)C)nc1 | 3 | 9 | / | 10 | 7 | / | /
COc1ccc(NC(=O)Nc2ccc3c(c2)C(=O)N([C@H](C)CO)C[C@H](C)[C@@H](CN(C)S(=O)(=O)c2cccs2)O3)cc1 | 13 | 4 | / | 12 | -10 | / | /
CC1(C)CC(=O)C2=C(C1)N=C1c3ccccc3C(=O)C1C2c1ccc(Cl)cc1 (centres undefined) | 20 | 8 | 8 | 7 | 6 | 14 | /
CN(C)c1ccc(/C=C(\C#N)C(=O)NCc2ccco2)cc1 | 11 | / | 29* | / | / | 18 | -8
N=C1/C(=C/c2cccn2CCOc2ccccc2)C(=O)N=C2SC=C(c3ccccc3)N12 | 5 | -10 | 19* | -17 | -27 | -13 | 2
COc1ccc(-n2c(SCC(=O)N(C)C3CCS(=O)(=O)C3)nc3ccc(O)cc3c2=O)cc1OC (centres undefined) | 2 | 3 | / | 0 | 1 | / | /
COc1ccc2c(Cl)c(C(=O)N/N=C/c3c(C)[nH]c4ccccc34)sc2c1 | 6 | 6 | 33* | 15 | -17 | 32* | 21*
O=C(NCCc1c[nH]c2ccccc12)OCCCCOC(=O)NCCc1c[nH]c2ccccc12 | 22 | 14 | 23* | 3 | -1 | 9 | -3
CC(=O)c1c2c3c(cccc3n(C)c1=O)C(=O)c1ccccc1-2 | 11 | / | 6 | / | / | 2 | /
SMILES | pPAFAH FP inh | PAFAH1B2 inh | Fam108B counter | PAFAH1B3 FP inh | PAFAH2 inh | PME-1 inh | Fam108b confirm | others
CCc1ccc(S(=O)(=O)/N=C2\C=C(Nc3ccc(C(=O)O)cc3)C(=O)c3ccccc32)cc1 | 33* | 32* | 58* | 58* | 50* | 30* | 74* | Fam108b inh=0
C=CCN1C(=O)c2ccc(C(=O)OCC(=O)N(CC)c3c(N)n(Cc4ccccc4)c(=O)[nH]c3=O)cc2C1=O | / | 3 | / | 3 | 1 | / | /
O=C(NN1C(=O)/C(=C\c2ccc(O)c([N+](=O)[O-])c2)SC1=S)c1ccccc1Cl | 14 | 1 | 25* | 6 | 10 | 3 | 20*
Cc1ccc(S(=O)(=O)/N=C2/C=C(Sc3ncn[nH]3)C(=O)c3ccccc32)c(C)c1 | 6 | / | 60* | / | / | 36* | 34*
Cc1ccc(S(=O)(=O)/N=C2\C=C(Nc3cccc(C(=O)O)c3)C(=O)c3ccccc32)cc1 | 24 | 36* | 50* | 65* | 51* | 25 | 60* | Fam108b inh=0
CC(OC(=O)CN1C(=O)C2C3C=CC(C4CC34)C2C1=O)C(=O)c1ccccc1 (centres undefined) | 3 | 12 | -1 | -2 | -5 | 1 | /
CCC(CNc1cc(OC)cc2cccnc12)NC1CCCCC1 (centres undefined) | 25* | 5 | 30* | 13 | -1 | 38* | 3
c1ccc(OCCN2CCN(Cc3nc(-c4ccc5c(c4)OCO5)no3)CC2)cc1 | -3 | 2 | 0 | -11 | 6 | 6 | /
Cc1ccccc1Nc1cc2ccccc2c(=O)[nH]1 | 4 | 9 | 21* | 54* | 10 | 16 | 19*
CC(=O)C1CCC2C3CC=C4N(C)C(=O)CCC4(C)C3CCC12C (centres undefined) | / | 1 | / | 3 | 0 | / | /
Cc1ccc(NS(=O)(=O)c2cc([N+](=O)[O-])ccc2NNC(=S)Nc2cccc(Cl)c2)c(C)c1 | 22 | 41* | 30* | -12 | 10 | 25 | 18
O=C(Nc1cc(Sc2ccccn2)cc([N+](=O)[O-])c1)c1ccc([N+](=O)[O-])cc1 | 6 | -9 | 19* | -5 | -17 | 4 | 5
CCn1c(SCC(=O)N/N=C(\C)c2ccncc2)nnc1-c1ccc(C)cc1 | 8 | / | 0 | / | / | 0 | /
CC1=C(C(=O)OC2CCCCCCC2)C(c2ccc(O)cc2)NC(=O)N1 (centres undefined) | 1 | 25* | 3 | 6 | 6 | 1 | /
Cc1ccc(S(=O)(=O)N2CCN(C(=O)/C=C/c3ccccc3)CC2)cc1C | / | -2 | / | 5 | 3 | / | /
C#CCOCCOCCOCCNc1nc(N2CCN(C(=O)CCCCCCCCCCNC(=O)Cn3cc(C[C@@H](C)O)nn3)CC2)nc(N2CCN(C(=O)CCCCCCCCCCNC(=O)[C@@H](CCC(=O)O)n3cc(CCCCCN)nn3)CC2)n1 | 15 | 1 | 1 | -2 | -4 | -8 | /
COc1ccc(/C=C/C(=O)Oc2ccc(C)cc2)cc1 | 6 | 7 | -4 | 7 | 8 | 4 | /
Cc1cccc(NC(=O)N2CCC(NC(=O)C3CCCCC3)CC2)c1 | 7 | 5 | -3 | 5 | -3 | -1 | /
O=C(NNc1ccc([N+](=O)[O-])cn1)Nc1ccc(N=Nc2ccccc2)cc1 | / | 1 | / | 6 | 1 | / | /
